Assay outcomes from PubChem BioAssay.
Rows were chosen to be rich in hits. Some 4.1% of all compounds tested hit in one or more screens of this group.
hgDAF12 agonist – H. glycines DAF-12 receptor agonists, primary screen, cell-based, luminescence, HEK293, GAL4 fusion, UAS-luciferase; Nuclear hormone receptor DAF-12 (Heterodera glycines), GAL4 fusion; HEK293 GAL4-hgDAF12 UAS-luciferase reporter, agonist luminescence; normalized to butyrate control; activation, % at 6.8 µM; 370,000 compounds, 1.8% hits;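 active = activation above a cutoff set at the mean of all screened compounds plus 3 SD, cut at about 10% in these data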;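 note: 0% = DMSO wells and 100% = sodium butyrate wells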
ssDAF12 agonist – S. stercoralis DAF-12 nuclear receptor activators, primary screen, cell-based, luminescence, HEK293, GRIP1 co-expression, lit1-tk-luc. HEK293 ssDAF-12/GRIP1 lit1-tk-luc reporter; % of 3 µM dafachronic acid response. activation, % at 6.8 µM. 370,000 compounds, 1% hits. AID 652126, 2013;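 active = activation above the mean over all tested compounds plus 3 SD, cut at about 0.9% in these data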;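 note: 0% = DMSO-only wells and 100% = 3 µM delta7-dafachronic acid wells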
DAX1 inh-1 – DAX1 (NR0B1) inhibitors, primary screen, cell-based, HEK293, Gal4-DAX1, luciferase luminescence; Nuclear receptor subfamily 0 group B member 1 (Homo sapiens), P51843; HEK293 Gal4-DAX1 luciferase reporter; inhibition, % at 6.75 µM; 340,000 compounds, 0.99% hits;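 active = inhibition above the mean over all tested compounds plus 3 SD, cut at about 4.2% in these data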;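 note: 0% = DAX1-transfected cells with DMSO and 100% = empty-vector control cells with DMSO; inhibition shows as a rise in luminescence from relieved DAX1 repression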
Target sequence (P51843 207-470 limits assumed): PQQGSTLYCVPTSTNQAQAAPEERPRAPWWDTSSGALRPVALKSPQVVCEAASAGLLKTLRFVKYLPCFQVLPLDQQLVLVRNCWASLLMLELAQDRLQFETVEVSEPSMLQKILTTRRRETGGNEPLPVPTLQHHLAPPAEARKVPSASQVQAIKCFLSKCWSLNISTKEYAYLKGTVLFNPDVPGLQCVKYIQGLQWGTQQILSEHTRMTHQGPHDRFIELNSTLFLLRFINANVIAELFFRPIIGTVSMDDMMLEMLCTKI
DAX1 inh-2 – DAX1 (NR0B1) inhibitors on StAR promoter, primary screen, cell-based, luminescence, SF-1 (NR5A1), full-length DAX-1. inhibition, % at 6.8 µM. HEK293T StAR-luciferase reporter, SF-1/DAX-1 repression relief. AID 652010, 2013. 370,000 compounds, 1.1% hits;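 active = inhibition above the mean over all tested compounds plus 3 SD, cut at about 3.6% in these data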;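 note: 0% = DAX-1 cells with DMSO and 100% = cells lacking DAX-1 with DMSO; higher inhibition means more luminescence from relief of DAX-1 repression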
hcDAF12 agonist – H. contortus DAF-12 nuclear receptor activators, primary screen, cell-based, luminescence, HEK293, lit1-tk-luc reporter; HEK293 hcDAF-12 lit1-tk-luc reporter; 0% DMSO, 100% Δ7-dafachronic acid; activation, % at 6.8 µM; 370,000 compounds, 1.4% hits;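 active = activation above the mean of all tested compounds plus 3 SD, cut at about 5.5% in these data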;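 note: 100% = response to 3 µM Δ7-dafachronic acid high control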
Numbers without * were called inactive.

What do the screens show for `Cc1cc(C)c2c(N)c(C(=O)NN)sc2n1`?
hgDAF12 agonist: -4; ssDAF12 agonist: -2; DAX1 inh-1: 0; DAX1 inh-2: -1; hcDAF12 agonist: -1

How did CN(C)CCN1C(=O)c2cccc3cc([N+](=O)[O-])cc(c23)C1=O do in these assays?
hgDAF12 agonist: -5; ssDAF12 agonist: 0; DAX1 inh-1: 6.9*; DAX1 inh-2: -7; hcDAF12 agonist: 6.5*

How did Nc1nc(CSc2ccccn2)nc(Nc2ccccc2)n1 do in these assays?
hgDAF12 agonist: 11*; ssDAF12 agonist: 1; DAX1 inh-1: 4; DAX1 inh-2: 4; hcDAF12 agonist: 5

How did CC1CC(=S)Nc2ccccc2N1C(=O)Nc1ccccc1 (stereo unspecified) do in these assays?
hgDAF12 agonist: -1; ssDAF12 agonist: -2; DAX1 inh-1: 5.2*; DAX1 inh-2: 0; hcDAF12 agonist: 0

Results for COc1ccccc1NC(=O)NNC(=O)c1ccncc1 ?
hgDAF12 agonist: 0; ssDAF12 agonist: -1; DAX1 inh-1: -2; DAX1 inh-2: 3.8*; hcDAF12 agonist: 4

How did CCOC(=O)[C@]12CCCC=C1N(Cc1ccc(OC)cc1)C(=O)[C@@H]2CC(=O)NCc1ccccc1 do in these assays?
hgDAF12 agonist: 0; ssDAF12 agonist: -1; DAX1 inh-2: 0; hcDAF12 agonist: -2

Results for COc1cc([N+](=O)[O-])cc(/C=N/NC(=O)Cn2nccc2C)c1O ?
hgDAF12 agonist: -2; ssDAF12 agonist: -1; DAX1 inh-1: 6.0*; DAX1 inh-2: -1; hcDAF12 agonist: -1

What do the screens show for `CC[C@H]1CCCCc2ccccc2[C@@H](C(=O)C[C@@H](O)CC(C)=O)OC1=O`?
hgDAF12 agonist: 1; ssDAF12 agonist: -1; DAX1 inh-1: 0; DAX1 inh-2: 4.0*; hcDAF12 agonist: -1

What do the screens show for `CN1C(=O)C(O)(CC(=O)c2ccccc2O)c2cc(Br)ccc21` (stereo unspecified)?
hgDAF12 agonist: -1; ssDAF12 agonist: 0; DAX1 inh-1: 4.4*; DAX1 inh-2: -1; hcDAF12 agonist: 3

Results for COc1cccc(/C=C2/SC(=S)N(CC(=O)Nc3nnc(C)s3)C2=O)c1 ?
hgDAF12 agonist: 0; ssDAF12 agonist: -1; DAX1 inh-1: 1; DAX1 inh-2: 0; hcDAF12 agonist: 1

How did Cc1nn(-c2ccccc2)c(Cl)c1C(=O)N1CCN(C)CC1 do in these assays?
hgDAF12 agonist: 2; ssDAF12 agonist: -1; DAX1 inh-1: 9.1*; DAX1 inh-2: -1; hcDAF12 agonist: 0

Results for Cc1ccc(C(=O)NNC(=S)NC(=O)COc2ccccc2)cc1 ?
hgDAF12 agonist: 1; ssDAF12 agonist: -1; DAX1 inh-1: 0; DAX1 inh-2: 0; hcDAF12 agonist: -1

What do the screens show for `C/C(=N\NC(=O)c1cccc(O)c1)c1ccc(NC(=O)Cc2ccccc2)cc1`?
hgDAF12 agonist: 10; ssDAF12 agonist: 0; DAX1 inh-1: 1; DAX1 inh-2: 6.8*; hcDAF12 agonist: 2

What do the screens show for `O=C(Nc1cccc(Cl)c1)c1csc([C@H]2C[C@H](O)[C@@H](CO)O2)n1`?
hgDAF12 agonist: 11*; ssDAF12 agonist: 0; DAX1 inh-2: 3; hcDAF12 agonist: 5

What do the screens show for `CC(C)Cc1nnc(NC(=O)CCC(=O)Nc2ccccc2)s1`?
hgDAF12 agonist: 6; ssDAF12 agonist: -1; DAX1 inh-1: 0; DAX1 inh-2: 3.6*; hcDAF12 agonist: 0

What do the screens show for `CCN(CC)c1ccc(NC(=O)c2ccco2)cc1`?
hgDAF12 agonist: 13*; ssDAF12 agonist: 0; DAX1 inh-1: 1; DAX1 inh-2: 4.1*; hcDAF12 agonist: 4

What do the screens show for `Cc1ccc(-c2nc3sc4c(c3c(=O)n2N)CCCC4)cc1`?
hgDAF12 agonist: 12*; ssDAF12 agonist: 0; DAX1 inh-1: 2; DAX1 inh-2: 3; hcDAF12 agonist: 5.8*

How did c1ccc(NC(c2ccccc2)c2ccncc2)cc1 (stereo unspecified) do in these assays?
hgDAF12 agonist: 1; ssDAF12 agonist: 1.4*; DAX1 inh-1: 2; DAX1 inh-2: 0; hcDAF12 agonist: 0

What do the screens show for `CC(=O)Nc1ccc(S(=O)(=O)N2CCN(c3ncccn3)CC2)cc1`?
hgDAF12 agonist: 1; ssDAF12 agonist: -2; DAX1 inh-1: 6.0*; DAX1 inh-2: -1; hcDAF12 agonist: 0

Results for O=C(N/N=C/c1ccc(N2CCOCC2)cc1)c1ccc(O)cc1 ?
hgDAF12 agonist: 0; ssDAF12 agonist: -2; DAX1 inh-1: 1; DAX1 inh-2: 1; hcDAF12 agonist: -1

What do the screens show for `CCOC(=O)N[C@H](C(=O)N1CCC[C@H]1C(=O)NCCc1ccccc1Cl)c1ccccc1`?
hgDAF12 agonist: 0; ssDAF12 agonist: -1; DAX1 inh-2: 0; hcDAF12 agonist: 0

What do the screens show for `Cc1ccc(C(=O)Nc2ccc3c(c2)OCO3)o1`?
hgDAF12 agonist: 10; ssDAF12 agonist: 1; DAX1 inh-1: 1; DAX1 inh-2: 2; hcDAF12 agonist: 3

What do the screens show for `COC1=C[C@H](C(=O)N[C@H]2CCCC[C@@H]2NC(C)=O)[C@@]2(C)Cc3ccccc3[C@H]2CC1=O`?
hgDAF12 agonist: -2; ssDAF12 agonist: -2; DAX1 inh-2: -1; hcDAF12 agonist: -1

Results for Nc1ncnc2c1ncn2C1C=C(CO)C(O)C1O (stereo unspecified) ?
DAX1 inh-1: 7.6*

How did COc1cccc(/C=C/C(=O)OCC(=O)c2ccccc2)c1OC do in these assays?
hgDAF12 agonist: 13*; ssDAF12 agonist: 0; DAX1 inh-1: -1; DAX1 inh-2: 3; hcDAF12 agonist: 6.1*

How did COc1ccc(-c2cc(OC)c3ccccc3n2)cc1 do in these assays?
hgDAF12 agonist: 1; ssDAF12 agonist: -1; DAX1 inh-1: 2; DAX1 inh-2: 0; hcDAF12 agonist: 4

Results for O=C(COC(=O)c1c(F)cccc1Cl)NC1CCCC1 ?
hgDAF12 agonist: 7; ssDAF12 agonist: 0; DAX1 inh-1: 1; DAX1 inh-2: 1; hcDAF12 agonist: 1

How did Cc1cc(N/N=C/c2cccc(Br)c2)nc2ccccc12 do in these assays?
hgDAF12 agonist: 6; ssDAF12 agonist: -1; DAX1 inh-1: 0; DAX1 inh-2: 1; hcDAF12 agonist: 3

Results for O=C(CCc1c[nH]c2ccccc12)N=Nc1c(O)[nH]c2ccccc12 ?
hgDAF12 agonist: 0; ssDAF12 agonist: -1; DAX1 inh-1: -1; DAX1 inh-2: -1; hcDAF12 agonist: -2
